Screening results as filed in PubChem.
Compounds with a hit are over-represented: about 2.4% of the library has one in this group of screens.
CHO-K1 Ca ag: counter-screen for M1 agonists: effect in parental CHO-K1 cells; 360,000 compounds, 0.48% hits; AID 602248, 2012; activation, % at 3 µM; Fluo-8 calcium fluorescence; scaled to maximal ATP response, vehicle zero; in the data active = activation above about 15%;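 note: untransfected CHO-K1 host cells lacking M1 receptor as counterscreen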
M1 PAM: human M1 muscarinic receptor positive allosteric modulators, primary screen, CHO-K1 cells, Fluo-8 calcium fluorescence, 1536-well; activation, % at 3 µM; Muscarinic acetylcholine receptor M1 (Homo sapiens), P11229; CHO-K1 hM1, ACh EC20; 0% = ACh EC20, 100% = maximal ACh; AID 588819, 2011; 360,000 compounds, 0.088% hits; in the data active = activation above about 19%, passing the limit was not always enough
Target sequence (P11229 whole entry, looked up): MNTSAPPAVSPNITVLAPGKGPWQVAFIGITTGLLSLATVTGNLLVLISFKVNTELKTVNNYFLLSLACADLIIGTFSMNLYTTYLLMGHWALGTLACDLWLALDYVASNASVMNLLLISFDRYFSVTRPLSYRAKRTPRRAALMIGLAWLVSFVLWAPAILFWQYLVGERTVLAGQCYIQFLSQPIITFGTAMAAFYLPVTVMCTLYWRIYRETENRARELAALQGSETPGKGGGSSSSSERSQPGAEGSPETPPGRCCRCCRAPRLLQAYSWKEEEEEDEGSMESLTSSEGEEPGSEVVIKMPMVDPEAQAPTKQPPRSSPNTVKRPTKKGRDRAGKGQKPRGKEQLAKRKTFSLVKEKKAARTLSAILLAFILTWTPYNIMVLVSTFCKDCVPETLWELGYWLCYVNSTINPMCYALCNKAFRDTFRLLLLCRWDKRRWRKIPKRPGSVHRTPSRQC
CHO-K1 Ca PAM: nonselective calcium activators in parental CHO-K1 cells, primary screen, counter-screen for M1 PAM project, cell-based, Fluo-8 calcium fluorescence, full deck, 1536-well | activation, % at 3 µM | 360,000 compounds, 0.02% hits | ATP EC20; 0% at ATP EC20, 100% at ATP max;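 active = activation above the run cutoff, the mean activation of all test compounds plus 3 SD, cut at about 40% in these data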;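 note: peak over basal fluorescence ratio in a 140 s read after ATP addition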
M1 antag: human M1 muscarinic receptor antagonists, primary screen, CHO-K1 cells, Fluo-8 calcium fluorescence, 1536-well; Muscarinic acetylcholine receptor M1 (Homo sapiens), P11229; inhibition, % at 3 µM; CHO-K1 hM1, ACh EC80 antagonist; 360,000 compounds, 1.3% hits;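 active = percent inhibition above its own plate's cutoff, namely the mean of that plate's compound wells plus 3 SD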;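 note: peak over basal fluorescence ratio during 140 s after agonist addition; 0% = ACh EC80 plus DMSO and 100% = DMSO alone without agonist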
CHO-K1 Ca antag: counter-screen for M1 antagonists: effect in parental CHO-K1 cells. inhibition, % at 3 µM. ATP-induced calcium, Fluo-8 fluorescence. AID 602250. 360,000 compounds, 0.6% hits;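 active = inhibition above a per-plate cutoff, the plate's mean sample inhibition plus 3 SD, cut at about 24% in these data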;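 note: 0% = DMSO plus EC80 ATP and 100% = DMSO alone without ATP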
CHRM1 agonist: human M1 muscarinic receptor agonists, primary screen, Fluo-8 calcium fluorescence, CHO-K1 cells, HTS. Muscarinic acetylcholine receptor M1 (Homo sapiens), P11229. CHO-K1 hM1, agonist mode; 0% DMSO, 100% acetylcholine EC100. activation, % at 3 µM. 360,000 compounds, 0.33% hits. AID 588814, 2011;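 active = activation above the run's mean compound activation plus 3 SD, cut at about 16% in these data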;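 note: peak over basal fluorescence ratio within a 140 s kinetic read after compound addition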
An asterisk follows results filed as active; x = not tested or not shown.

SMILES	CHO-K1 Ca ag	M1 PAM	CHO-K1 Ca PAM	M1 antag	CHO-K1 Ca antag	CHRM1 agonist
Cc1ccc(OCCN2C(=O)C(=O)c3cc(C)ccc32)cc1	2	1	11	-2	-4	0
O=C(Nc1cccc2ccccc12)c1cc2c(cc1Br)OCO2	0	6	-2	-5	-4	-11
Cc1cc(C(=O)CSc2nc(N)cc(=O)[nH]2)c(C)n1CC1CCCO1 (stereo not given)	0	7	5	-10	-5	-6
CC(C)CC(=O)OC1C(N2CCOCC2)c2c(ccc(/C=C/C(=O)N3CCOCC3)c2O)OC1(C)C (stereo not given)	15*	6	14	1	4	-5
CC1CCCCN1CCNC(=O)CC1Oc2ccccc2NC1=O (stereo not given)	0	-24	7	36*	-2	-13
CN(C)C(CNC(C(=O)Nc1ccc([N+](=O)[O-])cc1Br)c1ccccc1)c1ccccc1 (stereo not given)	0	-3	-6	6	-4	-7
COc1ccc(CN2CCn3nc(C(=O)NC4CC4)cc3C2=O)cc1	0	12	15	-9	-7	-1
O=C(NCC(=O)N1CCN(c2ccccc2)CC1)c1ccc(Cl)cc1	0	3	-8	69*	1	-2
O=C(Nc1ccccc1)Nc1ccc(-n2ccc(C(F)(F)F)n2)cc1	17*	-24	-19	68*	26*	4
CCCC1C2C(=O)N(c3cccc(C)c3)C(=O)C2ON1c1ccccc1 (stereo not given)	17*	4	7	-1	0	0
NS(=O)(=O)c1ccc(CCNC(=O)C(=O)NCC2OCCN2C(=O)c2ccc3c(c2)OCO3)cc1 (stereo not given)	0	14	-14	-3	29*	-1
COc1ccc(OC)c(NC(=O)/C=C/c2ccc(S(=O)(=O)N3CCOCC3)cc2)c1	2	5	-4	-12	-5	-3
COc1ccccc1CNC(=O)CN(c1ccc(C)cc1)S(=O)(=O)c1c(C)n[nH]c1C	2	-7	-4	-15	10	-5
Cc1nc(CC(=O)NNS(=O)(=O)c2cccc(Cl)c2Cl)cs1	0	12	3	-8	12	-1
Cc1cc(C)c(NS(=O)(=O)c2cccc3cccnc23)c(C)c1	0	2	-15	-3	27*	-3
CCOc1cc(-c2nc3ccccn3c2NCC2CCCO2)ccc1O (stereo not given)	5	-13	7	24*	15	2
CC(=O)c1ccc(NC(=O)Nc2ccc(Cl)cc2)cc1	17*	-18	0	29	19	1
Cc1c(C)n(Cc2ccccc2)c2ncnc(Cl)c12	9	-19	-25	35*	19	-1
O=C(c1ccc2c(=O)n3c(nc2c1)CCCCC3)N1CCN(c2cccc(Cl)c2)CC1	2	-27	15	32*	-10	-13
O=S(=O)(c1ccc(Br)cc1F)N1CCCCC1CCO (stereo not given)	0	6	16	-8	-3	-4
[O-]/[N+](=N\Nc1ccc(Cl)cc1)c1ccccc1	0	14	9	-12	-12	1
Clc1cccc(Cl)c1Cn1ccc(C2CC2)n1	16*	6	6	-2	4	-4
CCOC(=O)c1ccc(N2CCN(c3ccc(F)cc3)CC2)c(NC(=O)Nc2cccc(OC)c2)c1	1	-15	26	34*	-12	-5
CN1CCc2nc3ccc(Cl)cc3c(-c3ccccc3Cl)c2C1	0	-26	-6	93*	11	-12
Cc1cc(=O)oc2ccc(OCC(=O)N(Cc3ccc(F)cc3)Cc3ccco3)cc12	6	-15	-6	34*	37*	3
SMILES	CHO-K1 Ca ag	M1 PAM	CHO-K1 Ca PAM	M1 antag	CHO-K1 Ca antag	CHRM1 agonist
Cc1cccc(C)c1NC(=O)CNC(=O)c1ccc(COc2ccccc2)cc1	0	-2	-11	-1	-2	-2
COc1ccccc1C(CNC(=O)c1cccc(S(=O)(=O)NCc2ccccc2)c1)N(C)C (stereo not given)	3	-18	-2	50*	8	-2
Cc1nc2ccc(Cl)cc2c(-c2ccccc2Cl)c1CC(=O)O	1	6	-4	-4	11	-2
CCOc1ccc(S(=O)(=O)NCC(=O)OCc2nnc(-c3ccccc3)o2)cc1	0	-8	-11	20	-2	-4
OCC1(CCc2ccccc2)CCN(C/C=C/c2ccccc2)CC1	21*	-24	30	25	-12	-8
O=C(NC(=S)NNC(=O)c1cccs1)c1ccccc1	0	-4	-13	19	1	0
COc1cccc(NC(=O)CN(C)C(=O)c2cc(-c3ccccc3)nc3ccccc23)c1	7	-4	4	16	3	-1
Cc1c(NC(=O)COC(=O)c2cccn2C)c(=O)n(-c2ccccc2)n1C	1	3	14	-11	-11	-5
CN1CCN/C1=C(/C(Cl)=C(Cl)Cl)[N+](=O)[O-]	0	6	21	-2	-7	-6
CCN(CC)C(=O)C1=C(C)N(CCC2=CCCCC2)C(=O)C(CC(=O)NC(c2ccccc2)c2ccccc2)C1 (stereo not given)	0	10	-2	-12	0	-7
O=S(=O)(Nc1ccc(F)cc1)c1ccc(S(=O)(=O)N2CCOCC2)cc1	34*	-6	-4	10	8	24*
CC(C)Cc1ccc(CN2CCCC(NC(=O)c3ccnn3C)C2)cc1 (stereo not given)	9	-10	-7	-5	2	0
CCCn1c(SCC(=O)Nc2ccccc2C(=O)NC2CC2)n[nH]c1=O	0	0	-5	0	-6	-4
O=P(Cc1cccc2ccccc12)(c1ccccc1)c1ccccc1	-1	13	0	-15	-4	-2
Cc1nn(C(C)C(=O)NCCc2ccco2)c(=O)c2nn(-c3ccccc3)c(C)c12 (stereo not given)	0	31*	21	19	-13	-1
CCCCCOC(=O)Cn1c(=O)oc2ccccc21	0	5	10	-8	1	-8
N#Cc1ccccc1Sc1ccccc1C(=O)NCC(c1ccco1)N1CCCCC1 (stereo not given)	0	-22	-6	30*	-20	-8
Cc1ccc(OCC(=O)c2cc(C)n(Cc3cccs3)c2C)c([N+](=O)[O-])n1	7	-11	-11	20	28*	-2
